Assay outcomes: PubChem BioAssay, National Center for Advancing Translational Sciences (NCATS)
12-LOX inh: ALOX12 (human) lipoxygenase inhibition | purified 12hLO, xylenol orange hydroperoxide absorbance | Potency, µM (highest dose often 108 µM), for the others: at the highest dose activity change, negative = inhibition, actives largely listed as inhibitors | 580,000 tested, 1.1% active | AID 1671190 | P18054; also: % is scaled to controls: 0 for no effect and ±100 for the full control effect
Target sequence (P18054 whole entry, looked up): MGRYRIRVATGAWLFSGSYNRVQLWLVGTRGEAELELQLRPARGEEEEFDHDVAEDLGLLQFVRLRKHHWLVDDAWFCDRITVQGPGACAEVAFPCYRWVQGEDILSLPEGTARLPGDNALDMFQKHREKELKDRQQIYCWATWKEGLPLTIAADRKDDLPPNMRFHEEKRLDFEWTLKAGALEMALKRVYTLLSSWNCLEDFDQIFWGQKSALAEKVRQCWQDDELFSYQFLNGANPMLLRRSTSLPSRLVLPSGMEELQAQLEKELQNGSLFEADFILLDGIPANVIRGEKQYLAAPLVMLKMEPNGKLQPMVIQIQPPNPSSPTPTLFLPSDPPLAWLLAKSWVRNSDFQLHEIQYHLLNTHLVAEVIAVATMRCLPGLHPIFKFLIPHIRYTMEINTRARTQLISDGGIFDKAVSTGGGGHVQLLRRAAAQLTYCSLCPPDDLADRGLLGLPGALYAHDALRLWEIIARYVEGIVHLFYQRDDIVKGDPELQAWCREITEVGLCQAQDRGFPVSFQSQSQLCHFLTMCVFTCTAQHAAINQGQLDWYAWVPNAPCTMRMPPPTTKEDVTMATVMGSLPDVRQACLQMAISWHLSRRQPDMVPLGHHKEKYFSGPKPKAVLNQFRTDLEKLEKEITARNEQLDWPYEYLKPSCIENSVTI
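Purified human 12hLO (150 nM final) in 25 mM Hepes, 0.01% Triton X-100, pH 7.0 was preincubated 15 min at room temperature with compound. Then 40 uM arachidonic acid was added, 30 min. Hydroperoxide was read by Fe-XO absorbance ratio 573/405 nm.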
KB-V1 MDR tox: kills drug-selected multidrug resistant KB-V1 cells; Potency, µM (doses to about 46.1 µM), most hits filed as cytotoxic; KB-V1 MDR cells viability, CellTiter-Glo, 72 h; AID 1347076; 400,000 tested, 3.4% active; also: % is scaled to controls: 0 for no effect and ±100 for the full control effect; nearly all actives have a fitted effect of over 60% in size
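KB-V1 cells (P-gp-expressing MDR subline of KB-3-1) in phenol-red-free DMEM with 10% FBS were exposed to library compounds over a concentration series for 72 h at 37 degrees C. Viability read by CellTiter-Glo luminescence; concentration-effect curves fitted after normalization.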
MCF10A rereplic: inducers of DNA re-replication in MCF 10A breast cells; MCF 10A DNA re-replication, Hoechst nuclear intensity, 48 h; Potency, µM (highest dose often 46.1 µM), for inactives: at the highest dose activity, positive = re-replication, actives largely listed as activators; 350,000 tested, 2.9% active; AID 624296; also: % of control where 0% means no effect; nearly all actives have a fitted effect of over 50% in size
PINK1 expr mod: modulators of PINK1 expression. Potency, µM (series often up to 76.6 µM), for the others: at the top dose activation (PINK1 increase), usual class: activators. PINK1 immunofluorescence, high-content cytometry, 24 h. 410,000 tested, 0.2% active; active = well fitted activation curve with a large enough effect; inconclusive = small, poorly fitted or top-dose-only effect; cell line not stated here; also: % of control where 0% means no effect; nearly all actives have a fitted effect of over 65% in size
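PINK1 protein level read as immunofluorescence by microplate cytometer in a fixed, stained stable cell line after 24 h exposure to five compound concentrations, with CCCP as control.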
KB-3-1 tox: kills parental KB-3-1 adenocarcinoma cells; 400,000 tested, 1.4% active; Potency, µM (top dose mostly 46.1 µM), usual class: cytotoxic; KB-3-1 viability, CellTiter-Glo ATP luminescence, 72 h; also: % is scaled to controls: 0 for no effect and ±100 for the full control effect; nearly all actives have a fitted effect of over 60% in size
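Luminescent ATP read-out (CellTiter-Glo) measures survival of drug-naive KB-3-1 cells after 72 h compound exposure at 37 °C. Titration series was screened from lowest to highest concentration, with DMSO vehicle plates as background controls.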
SW480 rerep: inducers of DNA re-replication in SW480 colon cancer cells; 340,000 tested, 1.8% active; AID 624297; Potency, µM (doses to about 46.1 µM), inactives show at the top dose re-replication activation, usual class: activators; SW480 DNA re-replication, Hoechst DNA content imaging, 48 h; also: % of control where 0% means no effect; nearly all actives have a fitted effect of over 55% in size
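Quantitative HTS format with DMSO vehicle controls; 48 hr drug incubation at 37 C, then 40 min Hoechst staining and scanning imager measurement at 405 nm excitation.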
* = called active by the depositor; i = inactive; ? = inconclusive; nt = no result shown; [ ] = remark or other dose. The list is not random: actives were taken first. Their share in the collection is about 5.8%. Unless noted, calls follow the shape of the dose curve; as a rule, active = well fitted curve in the direction sought with a large enough effect; inconclusive = small, poorly fitted or top-dose-only effect, or another doubt; inactive = no such curve, though single readings can be large; an effect the other way counts as inactive or inconclusive. Potency is read from the fitted curve at half-maximal effect.

SMILES	12-LOX inh	KB-V1 MDR tox	MCF10A rereplic	PINK1 expr mod	KB-3-1 tox	SW480 rerep
CCOc1ccc(-c2nn(-c3ccccc3)cc2/C=C2\SC(N)=NC2=O)cc1C	1.2%	i	10.3µM*	?	?	-2.3%
O=C(Nc1ccc(N2CCCCC2)c(S(=O)(=O)Nc2ccccc2Cl)c1)c1cccnc1	?	nt	18.4µM*	?	nt	?
CN1CCCC(CC2c3ccccc3Sc3ccccc32)C1 (centres undefined)	-19.0%	18.4µM*	-29.2%	-1.2%	i	-11.0%
CC1CCN(C(=S)Nc2ccc3nc4n(c(=O)c3c2)CCCCC4)CC1	-7.5%	6.51µM*	?	0.9%	i	-4.2%
Cc1c(CC(=O)NC[C@@H](C)O)c(=O)oc2cc(O)c(Cl)cc12	-7.9%	nt	nt	nt	nt	nt
CC(=O)C1=C(C)N(c2ccccc2)C(=O)C1(NS(=O)(=O)c1ccc(N)cc1)C(F)(F)F (centres undefined)	-3.0%	i	11.7%	0.3%	i	?
COC(=O)N/N=C/c1cc(Cl)cc(Cl)c1OCCCOc1ccccc1	-46.4%	nt	nt	nt	nt	nt
c1ccc2cc(CN3CCN(Cc4c[nH]c5ccccc45)CC3)ccc2c1	1.78µM*	nt	nt	nt	nt	nt
CN(C)c1ccc(NC2=C(Cl)C(=O)c3ccccc3C2=O)cc1	?	i	4.11µM*	-1.7%	?	2.91µM*
S=C(NCCc1ccc(Cl)cc1)Nc1ccc(Cl)cc1Cl	31.6µM*	i	?	?	?	28.1%
C=CCN(CC=C)C(=O)c1cc(Cl)ccc1[N+](=O)[O-]	-24.3%	i	4.4%	0.2%	i	-32.3%
O=C(Cc1c(F)c(F)c(F)c(F)c1F)Nc1nc(-c2ccccc2)cs1	-23.0%	?	18.4µM*	?	?	-9.6%
Cc1ccc(-c2nn(-c3ccccc3)cc2/C=C2\SC(=S)N(CC(=O)O)C2=O)cc1	?	i	13.2%	0.8%	i	-26.9%
COc1cc2c(cc1OC)C1=C(C#N)CC/C(=N\S(=O)(=O)c3ccccc3)N1CC2	-6.2%	?	-3.9%	-0.6%	i	-6.9%
CC(Nc1nc(N2CCCCC2)nc2ccccc12)c1ccccc1 (centres undefined)	?	?	?	nt	11.2µM*	0.1%
CC(=O)CSc1nc2ccc(Nc3nc(N4CCOCC4)nc(N4CCOCC4)n3)cc2s1	3.9%	?	10.2%	-1.3%	?	?
CCC1CCCCN1c1nc(-c2ccncc2)nc2ccccc12 (centres undefined)	-24.2%	?	23.1µM*	-0.5%[38.3 µM]	?	?
O=C(CCCOc1ccc(Cl)cc1Cl)Nc1ccccc1C(=O)O	?	i	4.5%	1.9%	?	1.7%
Cc1ccc(OCc2cc(C(=O)N(C)CCc3ccccn3)no2)cc1C	-1.8%	i	?	1.9%	i	?
